From PubChem
HEK293 viab = reduces viability of HEK-293 SNCA reporter cells; HEK-293-SNCA-luc viability, GF-AFC fluorescence, 24 h; Potency, µM (top dose mostly 57.1 µM), for inactives: at the top dose activity change, negative = cytotoxicity, usual class: cytotoxic; 0.12% of 150,000 active;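 further: 0% = DMSO-treated cells and -100% = medium-only wells without cells; nearly all actives have a fitted effect of over 30% in size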
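HEK-293-SNCA-luc cells (1500/well) plated 24 h, then exposed 24 h to a dilution series; GF-AFC added 30 min at 37C, fluorescence 405/540 nm; normalised to medium-only and DMSO wells, Hill fit.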
NPR1 antag = blocks ANP-stimulated signaling of human Npr1 receptor; Potency, µM (series often up to 46.3 µM), inactives show at the top dose activity change, negative = inhibition, most hits filed as inhibitors; HEK293 hNpr1 GloSensor cGMP, ANP-stimulated luminescence; P16066; 1.6% of 76,000 active; calls by dose curve; further: nearly all actives have a fitted effect of over 60% in size
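Compound pre-incubated 30 min at room temperature on GloSensor-loaded HEK293 cells stably carrying hNpr1 and the pGS-40F cGMP biosensor. Stimulation uses hNppA at 0.1 nM final; luminescence is taken at baseline and 20 min post-agonist.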
NIH3T3 tox = NIH 3T3 cell cytotoxicity; NIH 3T3 viability, CellTiter-Glo ATP luminescence, 48-72 h; Potency, µM (series often up to 96.7 µM), for the others: top-dose activity change, negative = cytotoxicity, actives largely listed as inhibitors; 4.3% of 94,000 active; further: nearly all actives have a fitted effect of over 55% in size
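First NIH 3T3 cells are plated at 400 cells/well; next compound is pinned in; then plates incubate 48 or 72 hr at 37 °C; finally CellTiter-Glo is added and luminescence read after 10 min.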
FLuc inh = blocks purified firefly luciferase enzyme activity. P08659. purified P. pyralis luciferase, luminescence, biochemical. Potency, µM (titrated, usually from 115 µM), hits mostly inhibitors. 2.5% of 76,000 active; further: nearly all actives have a fitted effect of over 65% in size
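Inhibitors were tested against purified firefly luciferase in a biochemical, low-substrate format (both substrates at 10uM) and luminescence measured with a CCD imager.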
HEK293 tox = cytotoxic compounds in HEK 293 cells. HEK 293 viability, ATP luminescence (CellTiter-Glo), 48-72 h. Potency, µM (series often up to 115 µM), inactives show at the highest dose activity change, negative = cytotoxicity, actives largely listed as inhibitors. 6.6% of 94,000 active; further: nearly all actives have a fitted effect of over 60% in size
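ATP-coupled CellTiter-Glo luminescence served as viability read-out, recorded 10 min after reagent addition at room temperature. HEK 293 cells, 250 cells/well, had been incubated with pintool-transferred compound for 48 or 72 hr at 37 degree Celsius.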
SNCA expr inh = inhibitors of alpha-synuclein (SNCA) gene expression; HEK-293 SNCA-luciferase knock-in, luminescence, 24 h; Potency, µM (titrated, usually from 57.2 µM), without a hit: top-dose activity change, negative = inhibition, most hits filed as inhibitors; 0.17% of 140,000 active;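 further: plate controls were DMSO cells for no effect and cell-free wells for full effect; nearly all actives have a fitted effect of over 45% in size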
Starred values were filed as active, the others as inactive; i = inactive; ? = inconclusive; . = not tested or not shown; [ ] = another dose, or the depositor's remark. A selection: hits, their analogues and other compounds. The true share with any hit is near 7.2%. Unless noted, the call rests on the fitted dose curve; in most records, active means well fitted curve in the direction sought with a large enough effect; inconclusive means small, poorly fitted or top-dose-only effect, or another doubt; inactive means no such curve, though single readings can be large; an effect the other way counts as inactive or inconclusive. Unless noted, on the % scale 0 is the no-effect control and ±100 the full control effect; potency means the concentration at half of the fitted maximal effect.

SMILES	HEK293 viab	NPR1 antag	NIH3T3 tox	FLuc inh	HEK293 tox	SNCA expr inh
COCCCNC(=O)CNC(=O)c1ccc(-c2cnc3ccccc3c2)cc1	.	.	-40%	.	79µM*	.
Cc1nccn1CC(=O)N1C[C@@H](COCC2CC2)[C@H](c2ccncc2)C1	?	9%	-20%	i	-10%	4%
O=C(Nc1nccs1)c1ccc2c(c1)OCCN(C1CCC1)C2	-9%[87.6 µM]	-3%[70.6 µM]	?	22µM*	?	106%[87.6 µM]
Cc1nc(-c2ccc(F)cc2)n(Cc2cccc(C(F)(F)F)c2)c(=O)c1CCO	6%	-7%	?	i	45µM*	-6%
O=C(C1CCCC1)N1CC2(CCCN(Cc3ccc(Cl)cc3)C2)Cc2ccccc21 (stereo unspecified)	2%	.	?	.	40µM*	5%
CNC(=O)NC[C@H]1CCN(C2CCSCC2)C[C@H]1N(C)C	-7%[12.5 µM]	6%	-6%	i	-28%	-25%
O=C(CCC(F)(F)F)N1CCC2(CCCN(CC3CCCCC3)C2=O)C1 (stereo unspecified)	5%	5%	-24%	i	-26%	33%
Cn1cc(-c2cccc(CCOc3cnc4c(ccn4CC(=O)O)c3)c2)cn1	3%[87.6 µM]	3%[70.6 µM]	?	71µM*	-1%[172 µM]	27%[87.6 µM]
COc1ccc(-n2nc(C3CCCN(CC4CCCCC4)C3)[nH]c2=O)cc1 (stereo unspecified)	6%	0%	-6%	i	-5%	14%
CC(C)(O)CCc1cccc(C(=O)N2CCN(CC3CCCC3)CC2)c1	-1%	3%	-5%	i	-11%	13%
C[C@@H]1C(=O)O[C@H]2[C@H]1CC[C@@]1(C)Cc3sc(Nc4ccc(C(=O)O)cc4)nc3[C@@H](C)[C@H]21	1%[87.6 µM]	13µM*	0%[138 µM]	1µM*	-7%[172 µM]	-19%[87.6 µM]
c1ccc(-c2cc(CC3(NCC4CCCCC4)COC3)no2)cc1	-12%[87.6 µM]	?	?	i	100µM*	?
O=C(Cc1c[nH]c2ncc(-c3cccnc3)cc12)Nc1ccc(F)cc1	-8%[87.6 µM]	-15%[70.6 µM]	28µM*	i	?	-18%[87.6 µM]
O=C(CCc1ccccc1)N1CCc2c(nc(-c3ccc(F)cc3)[nH]c2=O)C1	0%	2%	-1%	i	1%	-8%
O=C1N(CCc2ccccc2)CCOC12CCN([S+](=O)([O-])c1cccnc1)CC2	4%[87.6 µM]	6%[70.6 µM]	25µM*	i	-23%[172 µM]	-8%[87.6 µM]
COc1cccc(C(=O)N2CCC(N3C[C@H](O)C[C@H]3C(=O)NCc3ccc(C)cc3)CC2)c1	-2%	5%	-9%	i	-28%	2%
CN1C(=O)N(C)C2(CCN(Cc3cc(F)ccc3F)C2)C1=O (stereo unspecified)	-8%	.	-6%	.	i	5%
COc1cccc(-c2nc3cc4c(cc3cc2CN2CCOCC2)OCO4)c1OC	-21%	4%	-12%	i	?	0%
O=C1Nc2ccc(-c3ccsc3)cc2C(=O)N2C[C@@H](NS(=O)(=O)c3ccc(F)cc3)C[C@@H]12	-5%	4%	-23%	i	-15%	-11%
O=C(Nc1cccc(F)c1)C1CCCN(Cc2cccc(-c3ccc(F)cc3F)c2)C1 (stereo unspecified)	-11%	.	45µM*	.	20µM*	11%
O=C(Cc1c[nH]c2ncc(-c3ccccc3)cc12)NCCCn1ccnc1	5%[87.6 µM]	-4%[70.6 µM]	?	i	-7%[172 µM]	-7%[87.6 µM]
Cc1ccc([S+](=O)([O-])N2CCC(C(=O)N3CCCC(c4nc5ncccc5[nH]4)C3)CC2)cc1 (stereo unspecified)	-2%	.	?	.	28µM*	?
CS(=O)(=O)c1ccc(O[C@H]2COCCN(Cc3ccc(-c4ccccc4)cc3)C2)cc1	-16%	?	?	i	25µM*	?
CCOC(=O)c1cccc(NC(=O)N2CC[C@@H](CC(=O)NCc3cccc4ccccc34)[C@@H](CC)C2)c1	-14%	-7%	-29%	i	-17%	-27%
Cc1nc2c(c(-c3ccc(Cl)cc3)n1)CCN([S+](C)(=O)[O-])CC2	0%	2%	-28%	i	-1%	3%
SMILES	HEK293 viab	NPR1 antag	NIH3T3 tox	FLuc inh	HEK293 tox	SNCA expr inh
CCC1Oc2ccc(NC(=O)Cc3ccccc3)cc2CN(Cc2ccc(F)cc2)C1=O (stereo unspecified)	7%	-6%	?	i	?	-11%
N#Cc1cccc(CN2CCOC[C@H]2c2ncc(-c3ccc(F)cc3)[nH]2)c1	-11%[87.6 µM]	0%[70.6 µM]	?	i	63µM*	3%[87.6 µM]
O=C(NCc1ccc(Cl)cc1)[C@@H]1Cc2nc[nH]c2CN1Cc1ccc(Cl)cc1	?	?	45µM*	i	32µM*	?
COc1ccccc1-c1ccc(C(=O)N2CCC(C(=O)NCc3ccc(C(F)(F)F)cc3)CC2)cc1	-2%[12.5 µM]	.	?	.	35µM*	43%
O=C(CCC[C@H]1NC[C@@H]2C[C@H]1CN(Cc1ccccc1)C2)NCc1ccc(N2CCOCC2)cc1	1%	-12%	-5%	i	-5%	14%
O=C(c1cccc(Cl)c1)N1CCC2(C1)NC(=O)N(Cc1ccc(Cl)cc1)C2=O (stereo unspecified)	-24%	?	40µM*	i	?	-22%
CCOc1ccc(CC(=O)NC2CCN(c3cc(-c4ccc(F)cc4)[nH]n3)C2)cc1OCC (stereo unspecified)	-22%	-20%	?	i	?	-5%
O=C(NCc1ccc(F)cc1)c1cn2cc(-c3ccccc3)sc2n1	-4%[87.6 µM]	.	?	.	79µM*	76%[87.6 µM]
CN(C)CCNC(=O)c1nc2nc(-c3ccccc3)c(-c3cccc(Cl)c3)cc2n1C	?	-20%[70.6 µM]	10µM*	i	28µM*	?
CCOCC1(C)COc2ccc(C(=O)NCc3cc(OC)cc(OC)c3)cc2N1 (stereo unspecified)	3%[87.6 µM]	-22%[70.6 µM]	-9%[138 µM]	i	?	-12%[87.6 µM]
COc1ncccc1-c1cnc2[nH]cc(CC(N)=O)c2c1	2%[87.6 µM]	-4%[70.6 µM]	?	i	-10%[230 µM]	69%[87.6 µM]
COCC(=O)N[C@@H]1CN(C(=O)CCCc2ccccc2)CC[C@@H]1c1nc(C)no1	0%	2%	i	i	2%	-15%
CC(C)c1noc(CC2CCN(C(=O)c3ccc(C(C)(C)C)cc3)CC2)n1	8%	-4%	-27%	i	?	31%
